# Most compounds without a hit are left out; they make up all but 32% or so of the library.
# CYP2C9 act: human CYP2C9 activators, primary screen, biochemical, luminescence. Cytochrome P450 2C9 (Homo sapiens), P11712. recombinant CYP2C9, luciferin-H conversion; hits give high values; factor 1 = untreated enzyme, 0 = blocked. activation factor at 5 µM. 96,000 tested, 1.4% active;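 active means activation factor of 2 or more for CYP2C9 at a 5 µM dose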
# Target sequence (P11712 whole entry, looked up): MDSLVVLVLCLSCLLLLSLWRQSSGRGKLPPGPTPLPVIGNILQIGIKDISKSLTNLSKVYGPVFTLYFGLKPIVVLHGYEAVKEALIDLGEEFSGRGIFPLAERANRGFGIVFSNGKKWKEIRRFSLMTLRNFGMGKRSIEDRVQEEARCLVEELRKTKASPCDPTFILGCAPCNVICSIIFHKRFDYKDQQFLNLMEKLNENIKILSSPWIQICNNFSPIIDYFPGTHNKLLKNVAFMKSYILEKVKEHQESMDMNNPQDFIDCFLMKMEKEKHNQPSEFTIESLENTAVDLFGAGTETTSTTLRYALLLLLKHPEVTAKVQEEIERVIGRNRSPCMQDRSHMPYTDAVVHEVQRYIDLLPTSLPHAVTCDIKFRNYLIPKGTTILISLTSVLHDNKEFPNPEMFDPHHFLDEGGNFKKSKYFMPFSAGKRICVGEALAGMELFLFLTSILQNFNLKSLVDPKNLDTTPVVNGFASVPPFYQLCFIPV
# PostGolgi yeast: phenotypic screen on post-Golgi transport, primary screen. 98,000 tested, 0.9% active. post-Golgi transport phenotypic cell assay. inhibition, % at 10 µM;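 further: yeast cells grown in 1536-well plates; yeast grown about 18 h at 30C before absorbance read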
# CYP2C19 inh: blockers of cytochrome P450 2C19 activity – biochemical, luminescence, ADME assay, primary screen; inhibition, % at 5 µM; CYP2C19 Supersomes, luciferin-H EGE luminescence, 30 min; 96,000 tested, 21% active; AID 778, 2007;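 active means CYP2C19 inhibition above a set limit at 5 µM in the primary screen, cut at about 50% in these data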
# CYP2C9 inhib: blockers of cytochrome P450 2C9 activity – biochemical, luminescence, ADME assay, primary screen; 96,000 tested, 20% active; P11712; inhibition, % at 5 µM; CYP2C9 Supersomes, luciferin-H conversion; AID 777, 2007;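 active means blocking of liver enzyme CYP2C9 beyond about 50% at 5 µM, limit read from the data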
# PostGolgi ctrl: growth inhibition of yeast control strain, primary screen, counter-screen for post-Golgi transport modulator project. efflux-deficient yeast background strain, growth absorbance A615, 16 h. inhibition, % at 10 µM. 98,000 tested, 5% active
# CYP2C19 act: human CYP2C19 activators, primary screen, biochemical, luminescence; recombinant CYP2C19, luciferin-H EGE luminescence; hits give high values; 0 = fully inhibited enzyme, 1 = untreated enzyme; 96,000 tested, under 10 active; activation factor at 5 µM;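 active means activation factor of at least 2 at 5 µM in the primary screen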
# Hits are given with their value; - = inactive; . = not tested or not shown. Unless noted, no stated cut-off is given here; in the data, active means inhibition above about 30%; inactive means the rest.
SMILES,CYP2C9 act,PostGolgi yeast,CYP2C19 inh,CYP2C9 inhib,PostGolgi ctrl,CYP2C19 act
CCOC(=O)c1cc(-c2ccc(C)cc2)n(CCC(=O)NC(C)CC)c1C (configuration not stated),-,-,64.1,-,-,-
COC(=O)c1ccc(C(=O)OC)c(NC(=O)COC(=O)C23CC4CC(CC(O)(C4)C2)C3)c1,-,-,-,58,-,-
CS(=O)(=O)N1Cc2ccccc2CC1C(=O)OCC(=O)Nc1ccc2ccccc2c1 (configuration not stated),-,-,-,-,-,-
Cc1cc2c(n1-c1ccc(Cl)cc1)CC(C)(C)CC2=O,-,-,-,-,36,-
CCc1ccc(NC(=O)CCn2cccc2)cc1,-,-,71.1,-,-,-
Cc1[nH]c2ccccc2c1/C=N/Nc1nc(Nc2ccc(F)cc2)nc(N2CCOCC2)n1,-,-,-,-,-,-
CC(=O)c1cc2c(cc1NC(=O)CN1CCCCC1C)OCO2 (configuration not stated),-,-,-,-,-,-
CCOC(=O)c1cccc2c1-c1ccccc1/C2=N/O,-,-,-,66,-,-
Cc1cc(C(=O)COC(=O)CCc2nc3ccccc3s2)c(C)n1C,-,-,-,-,-,-
CCC(C)NS(=O)(=O)c1ccc(S(=O)(=O)Nc2cc3c(cc2C(C)=O)OCO3)cc1 (configuration not stated),-,-,-,-,-,-
CCCC(c1nnnn1C1CCCCC1)N1CCN(c2ncccn2)CC1 (configuration not stated),-,-,-,81,37,-
Cc1cccc(NC(=O)c2cccc(N3C(=O)C4C5CCC(C5)C4C3=O)c2)c1C (configuration not stated),-,-,-,-,-,-
CCCCNC(=S)NC(=O)c1ccc([N+](=O)[O-])cc1,-,-,-,-,-,-
Cc1ccc(NC(=O)N2CCN(Cc3ccc4c(c3)OCO4)CC2)cc1,-,-,-,81,-,-
Cc1cc(NC(=O)CSc2nccn2-c2ccc(Cl)cc2)no1,-,-,80.9,53.8,-,-
O=C1Nc2ccccc2C1=Nc1ccc(-c2nnc3n2CCCCC3)cc1,-,-,-,-,-,-
N#Cc1cn(CC(=O)O)c2ccccc12,-,-,-,-,-,-
Cc1oc(C(C)(C)C)cc1C(=O)Nc1cccc(C(=O)O)c1,-,-,-,60,-,-
COc1ccc(CNS(=O)(=O)c2cc(OCC(N)=O)c(C)cc2Cl)cc1,-,-,-,-,-,-
O=[N+]([O-])c1ccc(N2CCN(S(=O)(=O)c3ccc(Cl)cc3)CC2)cc1NCC1CCCO1 (configuration not stated),-,-,-,-,-,-
CC(=O)c1c(C)cc(C)c(CSc2nnc(-c3ccco3)o2)c1C,-,-,-,51,-,-
CC(C)C(c1nnnn1C1CCCCC1)N1CCc2ccccc2C1 (configuration not stated),-,-,-,-,-,-
COc1ccc(Cl)cc1NC(=O)CC(C)=O,3.6,-,-,-,-,-
N#Cc1nc(COc2ccccc2F)oc1NCCCn1ccnc1,-,-,97,90,-,-
Cc1ccnc(SCC(=O)n2c3c(c4ccccc42)CC(C)CC3)n1 (configuration not stated),-,-,-,-,35,-
SMILES,CYP2C9 act,PostGolgi yeast,CYP2C19 inh,CYP2C9 inhib,PostGolgi ctrl,CYP2C19 act
COc1ccc(CN2CCN(S(=O)(=O)c3ccccc3)CC2)c(OC)c1,-,-,51.6,60.2,-,-
COc1ccc(F)cc1S(=O)(=O)Nc1ccc(C)cc1,-,-,-,57,-,-
CCOC(=O)N1CCN(C(=O)C2CCCN(Cc3nc(-c4ccc(Cl)cc4)oc3C)C2)CC1 (configuration not stated),-,-,-,-,-,-
Cc1csc(SCc2nnc(-c3ccc(Cl)cc3)o2)n1,-,-,62.1,-,-,-
COc1ccccc1C(=O)N1CCN(S(=O)(=O)c2ccccc2)CC1,-,-,92.6,52.1,-,-
CC1=C(C(=O)OCc2ccc3c(c2)OCO3)C(c2ccc(Cl)cc2)NC(=O)N1 (configuration not stated),-,.,-,-,.,-
CCCCP(=O)(CCCC)c1ccccc1C(=O)O,-,-,-,-,-,-
O=C(NOC(=O)c1ccccc1Cl)c1cccs1,-,-,-,51,-,-
CCNC(=O)c1sc(-c2ccccc2)nc1C,-,-,55.6,-,-,-
COC(=O)c1ccc(C)c(NC(=O)Cn2cnc3ccccc3c2=O)c1,-,-,82.4,98.9,-,-
COC(=O)c1ccc(NC(=O)c2ccccc2N(C)S(C)(=O)=O)cc1,-,-,62.0,-,-,-
Cn1c(=O)n(C)c2cc(S(=O)(=O)NCc3ccco3)ccc21,-,-,-,-,-,-
N=c1nc(SCCC(=O)O)ss1,-,-,-,-,-,-
COC(=O)c1ccc(NS(=O)(=O)c2ccc(SC)cc2)cc1,-,-,-,-,-,-
Cc1nn(Cc2ccc(Cl)cc2Cl)c(Cl)c1/C=C/C(=O)OCC(=O)NCC(F)(F)F,-,-,-,-,-,-
Cc1[nH]c2ccccc2c1C(=O)CSc1nc2ccccc2[nH]1,-,-,-,-,-,-
OCCN(CCO)CC(O)Cn1c2ccccc2c2ccccc21 (configuration not stated),-,-,-,-,-,-
CCOC(=O)c1[nH]c(C)c(C(=O)Nc2ccccc2C)c1C,-,-,56,-,-,-
CCN1CCN(C(c2cc(OC)c(OC)c(OC)c2)c2nnnn2C(C)C)CC1 (configuration not stated),-,-,-,-,-,-
Cc1ccc(NC(=O)C2CCCN(S(=O)(=O)c3c(C)noc3C)C2)cc1F (configuration not stated),-,-,-,-,-,-
CCN(CC)S(=O)(=O)c1ccc2oc(C(=O)O)c(C)c2c1,-,-,-,76.7,-,-
CCN(CC)C(=O)Cn1ncc2c1-c1ccccc1OC2,-,-,-,-,-,-
Cc1ccc(S(=O)(=O)N[C@H](C(=O)N2CCC3(O)CCCCC3C2)c2ccccc2)cc1 (some centres not stated),-,-,-,-,-,-
COc1ccc(C(=O)NCC(c2cccnc2)N2CCN(c3ccccc3OC)CC2)cc1OC (configuration not stated),-,-,-,-,-,-
O=C(Nc1ccccc1N1CCN(C(=O)c2ccccc2)CC1)c1cc2ccccc2o1,-,-,96.9,95.6,36.2,-
CCOc1ccc(CNn2nnnc2N)cc1,-,-,-,-,-,-
